High-throughput results: PubChem BioAssay, National Center for Advancing Translational Sciences (NCATS)
RORgamma inh: blocks mouse ROR gamma transcriptional activity | Drosophila S2 Gal4-RORgamma UAS-luciferase reporter, 20 h | Potency, µM (doses to about 53.6 µM), without a hit: top-dose activity change, negative = inhibition, actives largely listed as inhibitors | AID 2551 | actives 5.4% (n = 310,000) | P51450; note: % is set by controls: 0 for no effect and ±100 for the full control effect; nearly all actives have a fitted effect of over 60% in size
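ROR gamma transcriptional activity was tracked as Gal4-UAS luciferase output in stably transfected Drosophila Schneider cells, with compound added 1 hr before 700 uM copper sulfate induction and a 20 hr ambient-temperature incubation.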
ClpP mod: qHTS Assay for Activators of ClpP | ATP-dependent Clp protease proteolytic subunit (Bacillus subtilis (strain 168)), P80244 | purified B. subtilis ClpP, FRET peptide cleavage, 20 min | Potency, µM (series often up to 57.5 µM), for inactives: at the top dose activity change, negative = active | actives 1.9% (n = 340,000); active = well fitted falling curve with a large enough effect; inconclusive = small, poorly fitted or top-dose-only effect; inactive = no such curve, though single readings can be large or run the other way; note: the source files actives as falling curves though it sought activators and does not explain the sign; nearly all actives have a fitted effect of over 65% in size
Target sequence (P80244 whole entry, looked up): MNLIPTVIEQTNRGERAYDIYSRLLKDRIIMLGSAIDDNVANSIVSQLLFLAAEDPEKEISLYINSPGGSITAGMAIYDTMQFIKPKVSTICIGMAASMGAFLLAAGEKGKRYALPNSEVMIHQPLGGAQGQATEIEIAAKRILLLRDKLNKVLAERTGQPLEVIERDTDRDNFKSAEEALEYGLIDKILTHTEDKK
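Purified B. subtilis ClpP, 10 microg/mL final in Tris/HCl pH8 with KCl, BSA, glycerol and Tween-20, cleaved an Abz/nitrotyrosine-quenched decapeptide. Fluorescence (ex 320, em 430) was read at 0 and 20 min at room temperature. Delta was normalized to 5.8 microM ADEP and DMSO/no-enzyme controls.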
Epigenetic reg: derepresses silenced GFP reporter in murine cells | murine LDR cells, GFP reporter derepression, 30 h | Potency, µM (top dose mostly 53.9 µM), inactives show top-dose GFP activation, most hits filed as activators | actives 0.2% (n = 280,000) | AID 1865; note: % of control where 0% means no effect; nearly all actives have a fitted effect of over 60% in size
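GFP-positive cell count by laser-scanning cytometry (objects 20–120 um) after 30 h, 37 C compound exposure of murine LDR cells; reporter is CMV-GFP integrated at a silenced locus, inducible by HDAC or DNMT inhibitors.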
Gal4-VP16 FLuc: inhibits Gal4-VP16 luciferase reporter, ROR gamma counter-screen; Drosophila S2 Gal4-VP16 UAS-luciferase, luminescence, 20 h; Potency, µM (highest dose often 53.6 µM), without a hit: top-dose activity, negative = inhibition, hits mostly inhibitors; actives 3.5% (n = 310,000); AID 2546;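 note: Gal4-VP16 expression switched on by copper sulfate through the metallothionein promoter; % is set by controls: 0 for no effect and ±100 for the full control effect; nearly all actives have a fitted effect of over 50% in size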
Sfp PPTase inh: Sfp phosphopantetheinyl transferase inhibition; Biochemical Sfp PPTase activity, qHTS; Potency, µM, inactives show largest response in the series, negative = inhibition, hits mostly inhibitors; Q9F4F7; actives 3.5% (n = 310,000);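 note: the enzyme is Sfp with the accession as filed and its product quenches rhodamine fluorescence; 0% = enzyme reaction without inhibitor and -100% = no enzyme wells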
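With Hepes-Na pH 7.6 buffer containing 10 mM MgCl2, Sfp (15 nM) modified BHQ-2-YbbR (12.5 uM) using rhodamine-CoA (5 uM). Two reads 30 minutes apart at 525/598 nm yielded each well's rate.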
PINK1 expr mod: PINK1 expression modulation; AID 624263; actives 0.2% (n = 410,000); PINK1 immunofluorescence, high-content cytometry, 24 h; Potency, µM (series often up to 76.6 µM), for the others: top-dose activation (PINK1 increase), usual class: activators; active = well fitted activation curve with a large enough effect; inconclusive = small, poorly fitted or top-dose-only effect; cell line not stated here; note: % of control where 0% means no effect; nearly all actives have a fitted effect of over 65% in size
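Fluorescence from anti-PINK1 antibody, together with nuclear and cell stains, was scanned on a laser-scanning cytometer. Before staining, stable-line cells were incubated 24 hours with compounds at 5 concentrations; primary antibody 12 h at 10 degrees C.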
* hit, by the source's call; ? = inconclusive; nt = no result given; [ ] = another dose, or the depositor's remark. Most compounds without a hit are left out; they make up all but 8.1% or so of the library. Unless noted, calls come from the whole dose curve; as a rule, active = well fitted curve in the direction sought with a large enough effect; inconclusive = small, poorly fitted or top-dose-only effect, or another doubt; inactive = no such curve, though single readings can be large; an effect the other way counts as inactive or inconclusive. Potency is the fitted concentration of half-maximal effect.

SMILES | RORgamma inh | ClpP mod | Epigenetic reg | Gal4-VP16 FLuc | Sfp PPTase inh | PINK1 expr mod
COc1ccccc1-c1cc(C2CC2)nc(N)c1C#N | 40% | 28µM* | -1% | 13% | 11% | 2%[38.3 µM]
Cc1cc(-n2nnc3ccccc32)nc2ccccc12 | -6% | -5% | 9% | -2% | -7% | 2%
CCOc1ccccc1NC(=O)CSC1=Nc2ccccc2C2=NC(CC(=O)NCc3ccc4c(c3)OCO4)C(=O)N12 (stereo not drawn) | nt | 0% | 1% | nt | nt | 9%
Cc1cc(-c2cccnc2)c(C#N)c(SCc2cccc(F)c2)n1 | 4% | 1% | 0% | -24% | 79µM* | 3%[38.3 µM]
c1ccc(-c2noc(C3CCCCC3)n2)nc1 | 3.5µM* | -1% | 0% | -27% | 12% | -1%
Cc1cc(C)n(-c2nnc3c4ccccc4n(C)c3n2)n1 | 3.2µM* | nt | 1% | ? | 9% | 0%
COc1ccc(NC(=S)NCCCN2CCCC2=O)c(OC)c1 | 11% | nt | -2%[10.1 µM] | -2%[10 µM] | 40µM* | 3%
O=C(Oc1ccc(C(=S)N2CCOCC2)cc1Cl)c1ccccc1F | 2% | -1% | nt | 6% | 56µM* | -1%
O=C(CCC(=O)N/N=C/c1ccc(Br)s1)NCc1ccccc1 | -6% | 1% | -1% | -9% | 12% | 8%
COCCn1nnnc1C(C(C)C)N(Cc1ccccc1)Cc1cc2cc(OC)ccc2[nH]c1=O (stereo not drawn) | 19% | -21% | 3% | 1% | -14% | 2%
CC(C)(C)OC1NS(=O)(=O)OCC1NCOC(Cl)(Cl)Cl (stereo not drawn) | 10µM* | 0% | nt | 22µM* | 13µM* | 3%
CN(C)c1ccc(CNC(=O)Cn2ccc3cc(S(=O)(=O)N4CCCCCC4)ccc32)cc1 | nt | -1% | 3% | nt | nt | -2%
O=C(Nc1nnc(C2CC2)s1)C1Cc2ccccc2CN1S(=O)(=O)c1ccccc1F (stereo not drawn) | 8.9µM* | 1% | 5% | ? | -4% | nt
O=C(c1cnsn1)N1CCOc2ccc(C(O)C(c3ccccc3)c3ccccc3)cc2C1 (stereo not drawn) | nt | nt | nt | nt | nt | 2%
COc1ccc(-c2cn3cc(C(=O)NN)ccc3n2)cc1 | ? | -2% | -3% | 10µM* | 16% | 5%
N[C@@H](CS(=O)O)C(=O)O | -5% | nt | 0% | -7% | 56µM* | nt
CCC1CCCCN1Cc1cn2c(-c3ccc(Br)cc3)nnc2s1 (stereo not drawn) | nt | -1% | 1% | nt | nt | -5%
O=C(/C=C/c1ccc(O)c(O)c1)c1ccc(O[C@@H]2O[C@H](CO)[C@@H](O)[C@H](O)[C@H]2O)c(O)c1O | 1% | nt | nt | -15% | ? | nt
CCOC(=O)c1cnc2cc(-c3ccc(OCC)cc3)nn2c1-c1ccccc1 | nt | 4% | -2% | nt | nt | 0%
CCCn1c2ccccc2c2cnn(CC(=O)NCCc3ccc(OCC)cc3)c(=O)c21 | nt | -10% | 0% | nt | nt | 5%
COc1ccc(C(=O)N(O)c2ccccc2)cc1 | ? | nt | 1% | ? | -8% | nt
Nc1c(S(=O)(=O)c2cccs2)c2nc3ccccc3nc2n1Cc1cccs1 | -12% | 32µM* | 3% | 6% | 5% | ?
O=C(Oc1ccc(C(=S)N2CCOCC2)cc1)c1ccccc1F | 0% | -1% | nt | 4% | 25µM* | 0%
COc1ccc(NS(=O)(=O)c2ccc(S(=O)(=O)N3CCOCC3)cc2)cc1 | 16% | 16µM* | 1% | -2% | 5% | 0%
CC(=O)Nc1ccc(NC(=O)c2cnn(-c3ccccc3)c2C2CCN(C(=O)OC(C)(C)C)CC2)cc1 | nt | -1% | 0% | nt | nt | 1%
O=C(NC(=O)N1CCN(c2cccc(Cl)c2)CC1)c1ccc(Cl)cc1 | 16µM* | 2% | nt | ? | 18% | -1%
